In the supplement of paper PMC6658780:
Counter-ions that a name gives are not always drawn. ± gives the standard deviation of the averaged measurements.

test system: Escherichia coli ATCC BAA-2469; assay: percent growth inhibition of drug alone vs DMSO control; higher = more growth inhibition; conditions: antibiotic (0.125x MIC): none (0.1% DMSO); 7 µM
Procedure: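 Prestwick drugs tested at 20 uM and 7 uM with an antibiotic at 0.125x MIC (16 mg/L when MIC >128 mg/L) against E. coli ATCC BAA-2469 (NDM-1) in CAMHB, 384-well plates, duplicate runs. Percent growth inhibition was computed from OD600 (24 h minus 0 h) relative to DMSO wells. Drug + DMSO-only wells are also given. […]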

SMILES | percent growth inhibition of drug alone [%]
C[C@H]1[C@H](NC(=O)/C(=N\OC(C)(C)C(=O)O)c2csc(N)n2)C(=O)N1S(=O)(=O)O [Aztreonam] | 13.2 ± 14
N=C(NCCCCCCNC(=N)NC(=N)Nc1ccc(Cl)cc1)NC(=N)Nc1ccc(Cl)cc1 [Chlorhexidine] | 103 ± 2.7
COc1cc(C(=O)NCc2ccc(OCCN(C)C)cc2)cc(OC)c1OC [Trimethobenzamide hydrochloride] | 2.6 ± 2.7
CCC[C@@H]1C[C@@H](C(=O)N[C@@H]([C@H]2O[C@H](SC)[C@H](O)[C@@H](O)[C@H]2O)[C@H](C)Cl)N(C)C1 [Clindamycin hydrochloride] | 12.8 ± 13
O=C(Nc1ccc([N+](=O)[O-])cc1Cl)c1cc(Cl)ccc1O [Niclosamide] | 2.78 ± 1.6
CS(=O)(=O)c1ccc([C@@H](O)[C@@H](CF)NC(=O)C(Cl)Cl)cc1 [Florfenicol] | 21.5 ± 9.2
Oc1c(Cl)cc(Cl)c(Cl)c1Cc1c(O)c(Cl)cc(Cl)c1Cl [Hexachlorophene] | 9.96 ± 8.8
CC(=O)OC[C@H]1O[C@@H]([S-])[C@H](OC(C)=O)[C@@H](OC(C)=O)[C@@H]1OC(C)=O.CCP(CC)CC.[Au+] [Auranofin] | 5.6 ± 2.6
CCN(CC)CCNC(=O)c1cc(Br)c(N)cc1OC [Bromopride] | -0.123 ± 0.93
CCCNC(C)(C)COC(=O)c1ccccc1 [Meprylcaine hydrochloride] | 0.029 ± 2.2
Cc1cn([C@H]2C[C@H](N=[N+]=[N-])[C@@H](CO)O2)c(=O)[nH]c1=O [Zidovudine, AZT] | 102 ± 2.3
O=C1CN(/N=C/c2ccc([N+](=O)[O-])o2)C(=O)N1 [Nitrofurantoin] | 5.87 ± 5.7
Nc1nc(O)c2ncn(CCC(CO)CO)c2n1 [Penciclovir] | 1.39 ± 3.5
Nc1ccn([C@@H]2O[C@H](CO)[C@@H](O)C2(F)F)c(=O)n1 [Gemcitabine] | 15.3 ± 12
Nc1nnc(-c2cccc(Cl)c2Cl)c(N)n1 [Lamotrigine] | 2.35 ± 0.19
Cn1c(=O)c2c(ncn2C)n(C)c1=O [Caffeine] | 1.12 ± 0.78
COc1ccccc1OCC(O)CO (stereo not given) [Guaifenesin] | -0.628 ± 1.6
CCOC(=O)c1ccc(N)cc1 [Benzocaine] | -0.533 ± 1.7
CC1=C(/C=C/C(C)=C/C=C/C(C)=C\C(=O)O)C(C)(C)CCC1 [Isotretinoin] | 1.08 ± 2.4
CC(=O)c1ccc2c(c1)N(CCCN1CCC(CCO)CC1)c1ccccc1S2 [Piperacetazine] | 0.548 ± 3.2
CCCCCCCCCCCCCCCC[N+](C)(C)CCN(Cc1ccc(OC)cc1)c1ncccn1 [Thonzonium bromide] | 3.7 ± 4.2
O=c1[nH]c(=O)n([C@H]2C[C@H](O)[C@@H](CO)O2)cc1C(F)(F)F [Trifluridine] | 4.84 ± 4.7

same assay, conditions: antibiotic (0.125x MIC): none (0.1% DMSO); 20 µM

SMILES | percent growth inhibition of drug alone [%]
N=C(NCCCCCCNC(=N)NC(=N)Nc1ccc(Cl)cc1)NC(=N)Nc1ccc(Cl)cc1 [Chlorhexidine] | 106 ± 2.6
COc1cc(C(=O)NCc2ccc(OCCN(C)C)cc2)cc(OC)c1OC [Trimethobenzamide hydrochloride] | -0.217 ± 4.2
CCC[C@@H]1C[C@@H](C(=O)N[C@@H]([C@H]2O[C@H](SC)[C@H](O)[C@@H](O)[C@H]2O)[C@H](C)Cl)N(C)C1 [Clindamycin hydrochloride] | 35.5 ± 16
O=C(Nc1ccc([N+](=O)[O-])cc1Cl)c1cc(Cl)ccc1O [Niclosamide] | 14.5 ± 19
CC(=O)OC[C@H]1O[C@@H]([S-])[C@H](OC(C)=O)[C@@H](OC(C)=O)[C@@H]1OC(C)=O.CCP(CC)CC.[Au+] [Auranofin] | 20.1 ± 20
CCN(CC)CCNC(=O)c1cc(Br)c(N)cc1OC [Bromopride] | 1.57 ± 1.2
CCCNC(C)(C)COC(=O)c1ccccc1 [Meprylcaine hydrochloride] | -0.823 ± 0.32
Cc1cn([C@H]2C[C@H](N=[N+]=[N-])[C@@H](CO)O2)c(=O)[nH]c1=O [Zidovudine, AZT] | 115 ± 12
CN(C)c1ccc(O)c2c1C[C@H]1C[C@H]3[C@H](N(C)C)C(O)=C(C(N)=O)C(=O)[C@@]3(O)C(O)=C1C2=O [Minocycline hydrochloride] | 110 ± 14
Nc1nc(O)c2ncn(CCC(CO)CO)c2n1 [Penciclovir] | -1.4 ± 2.5
Nc1ccn([C@@H]2O[C@H](CO)[C@@H](O)C2(F)F)c(=O)n1 [Gemcitabine] | 28.3 ± 14
Nc1nnc(-c2cccc(Cl)c2Cl)c(N)n1 [Lamotrigine] | 1.91 ± 1.2
Cn1c(=O)c2c(ncn2C)n(C)c1=O [Caffeine] | -1.35 ± 0.22
COc1ccccc1OCC(O)CO (stereo not given) [Guaifenesin] | -0.463 ± 1.9
CCOC(=O)c1ccc(N)cc1 [Benzocaine] | 1.27 ± 1.7
CC1=C(/C=C/C(C)=C/C=C/C(C)=C\C(=O)O)C(C)(C)CCC1 [Isotretinoin] | 3.78 ± 1.7
CC(=O)c1ccc2c(c1)N(CCCN1CCC(CCO)CC1)c1ccccc1S2 [Piperacetazine] | 0.302 ± 2.2
O=c1[nH]c(=O)n([C@H]2C[C@H](O)[C@@H](CO)O2)cc1C(F)(F)F [Trifluridine] | 11.3 ± 6.5
